Test results as given in PubChem BioAssay (EPA / NIEHS).
Activity calls are given as the source filed them. Rule for the calls: active = hit-call score of the fitted dose curve at least 0.9, where 1 is the maximum; inactive = score below 0.9.

How the values were obtained:
[1] = read-out: Vascular endothelial growth factor receptor 2 (Homo sapiens) (UniProt P35968); test: BSK_4H_VEGFRII: BioMAP Diversity Plus: 4H Assay for Vascular endothelial growth factor receptor 2 (VEGFR2) Biomarker Activity (AID 2283031); conditions: primary human endothelial cells (HUVEC); actives raise or lower the signal;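 for AC50: cell-surface VEGFR2 protein level quantified by ELISA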
Summary of the method: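 Primary human umbilical vein endothelial cells in the BioMAP 4H system were dosed with test chemical, and 24 h later VEGFRII was measured by ELISA. Activity was fitted bidirectionally against DMSO as negative control and baseline.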

[2] = read-out: Human Leukocyte Antigen - DR isotype (HLADR), HLA-DRA (gene 3122); test: BSK_BE3C_HLADR: BioMAP Diversity Plus: BE3C Assay for Human Leukocyte Antigen - DR isotype (HLADR) Biomarker Activity (AID 2283032); conditions: primary human bronchial epithelial cells; actives raise or lower the signal
Summary of the method: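 Signal came from an ELISA for HLA-DR in human bronchial epithelial primary cells harvested 24 h after treatment; gain- and loss-of-signal fitting used DMSO controls as reference.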

[3] = read-out: Vascular cell adhesion molecule 1 (VCAM1), VCAM1 (gene 7412); test: BSK_4H_VCAM1: BioMAP Diversity Plus: 4H Assay for Vascular cell adhesion molecule 1 (VCAM1) Biomarker Activity (AID 2283033); conditions: primary human endothelial cells (HUVEC); actives raise or lower the signal
Summary of the method: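 Endpoint derived from bidirectional fitting against DMSO controls of VCAM-1 ELISA signal in umbilical vein endothelial cells sampled at 24 h following treatment.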

[4] = read-out: Interferon-gamma inducible Protein 10 (IP10), CXCL10 (gene 3627); test: BSK_BE3C_IP10: BioMAP Diversity Plus: BE3C Assay for Interferon-gamma inducible Protein 10 (IP10) Biomarker Activity (AID 2283034); conditions: primary human bronchial epithelial cells; actives raise or lower the signal
Summary of the method: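 Using primary human bronchial epithelial cultures, the assay captures IP-10 by ELISA one day (24 h) after exposure. Parallel SRB staining of total protein flags overt cytotoxicity. Fits run bidirectionally relative to DMSO.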

[5] = read-out: Monokine induced gamma interferon (MIG), CXCL9 (gene 4283); test: BSK_BE3C_MIG: BioMAP Diversity Plus: BE3C Assay for Monokine induced gamma interferon (MIG) Biomarker Activity (AID 2283035); conditions: primary human bronchial epithelial cells; actives raise or lower the signal
Summary of the method: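 MIG level was determined by ELISA after 24 h chemical treatment of primary human bronchial epithelial cells. Values were fitted bidirectionally with DMSO as the negative control and activity baseline.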

[6] = read-out: Transforming growth factor beta 1 (TGFb1), TGFB1 (gene 7040); test: BSK_BE3C_TGFb1: BioMAP Diversity Plus: BE3C Assay for Transforming growth factor beta 1 (TGFb1) Biomarker Activity (AID 2283036); conditions: primary human bronchial epithelial cells; actives raise or lower the signal
Summary of the method: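 In this human primary bronchial epithelial system, an ELISA quantified TGF-b1 one day after dosing. Endpoint changes in either direction were fitted relative to DMSO.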

[7] = read-out: Plasminogen activator inhibitor-1 (PAI1), SERPINE1 (gene 5054); test: BSK_BE3C_PAI1: BioMAP Diversity Plus: BE3C Assay for Plasminogen activator inhibitor-1 (PAI1) Biomarker Activity (AID 2283037); conditions: primary human bronchial epithelial cells; actives raise or lower the signal
Summary of the method: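 PAI-1 biomarker levels in treated human bronchial epithelial cells are determined by ELISA at 24 h. Both increases and decreases relative to DMSO are fitted.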

[8] = read-out: urokinase plasminogen activator (uPA), PLAU (gene 5328); test: BSK_BE3C_uPA: BioMAP Diversity Plus: BE3C Assay for urokinase plasminogen activator (uPA) Biomarker Activity (AID 2283038); conditions: primary human bronchial epithelial cells; actives raise or lower the signal
Summary of the method: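 Human primary bronchial epithelial cells were exposed to chemical for 24 h, then uPA levels were measured by ELISA. Responses were fitted bidirectionally against DMSO as negative control and baseline. Parallel SRB staining of total protein gauged overt cytotoxicity.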

[9] = read-out: Urokinase-type plasminogen activator receptor (uPAR), PLAUR (gene 5329); test: BSK_BE3C_uPAR: BioMAP Diversity Plus: BE3C Assay for Urokinase-type plasminogen activator receptor (uPAR) Biomarker Activity (AID 2283039); conditions: primary human bronchial epithelial cells; actives raise or lower the signal
Summary of the method: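 A uPAR ELISA serves as the readout, taken 24 h after treating primary human bronchial epithelial cells. Responses in either direction are fitted against DMSO, which defines baseline activity.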

[10] = read-out: Interleukin-6 (IL6), IL6 (gene 3569); test: BSK_CASM3C_IL6: BioMAP Diversity Plus: CASM3C Assay for Interleukin-6 (IL6) Biomarker Activity for (AID 2283040); conditions: primary human coronary artery smooth muscle cells; actives raise or lower the signal
[11] = read-out: Tissue plasminogen activator (tPA), PLAT (gene 5327); test: BSK_BE3C_tPA: BioMAP Diversity Plus: BE3C Assay for Tissue plasminogen activator (tPA) Biomarker Activity (AID 2283041); conditions: primary human bronchial epithelial cells; actives raise or lower the signal
Summary of the method: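 Bidirectional curve fitting relative to DMSO defined activity, with tPA detected by ELISA in chemically treated human bronchial epithelial primary cells at 24 hours.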

[12] = read-out: Interleukin-8 (IL8), CXCL8 (gene 3576); test: BSK_CASM3C_IL8: BioMAP Diversity Plus: CASM3C Assay for Interleukin-8 (IL8) Biomarker Activity (AID 2283042); conditions: primary human coronary artery smooth muscle cells; actives raise or lower the signal;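 note: IL-8 protein level quantified by ELISA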
[13] = read-out: Human Leukocyte Antigen - DR isotype (HLADR), HLA-DRA (gene 3122); test: BSK_CASM3C_HLADR: BioMAP Diversity Plus: CASM3C Assay for Human Leukocyte Antigen - DR isotype (HLADR) Biomarker Activity (AID 2283043); conditions: primary human coronary artery smooth muscle cells; actives raise or lower the signal;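 note: cell-surface HLA-DR protein level quantified by ELISA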
[14] = read-out: Macrophage colony-stimulating factor (MCSF), CSF1 (gene 1435); test: BSK_CASM3C_MCSF: BioMAP Diversity Plus: CASM3C Assay for Macrophage colony-stimulating factor (MCSF) Biomarker Activity (AID 2283044); conditions: primary human coronary artery smooth muscle cells; actives raise or lower the signal;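 note: M-CSF protein amount quantified by ELISA after 24 h exposure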
[15] = read-out: Low-density lipoprotein receptor (LDLR), LDLR (gene 3949); test: BSK_CASM3C_LDLR: BioMAP Diversity Plus: CASM3C Assay for Low-density lipoprotein receptor (LDLR) Biomarker Activity (AID 2283045); conditions: primary human coronary artery smooth muscle cells; actives raise or lower the signal;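 note: LDLR protein level on the cell surface quantified by ELISA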
[16] = read-out: Monocyte Chemoattractant Protein-1 (MCP1), CCL2 (gene 6347); test: BSK_CASM3C_MCP1: BioMAP Diversity Plus: CASM3C Assay for Monocyte Chemoattractant Protein-1 (MCP1) Biomarker Activity (AID 2283046); conditions: primary human coronary artery smooth muscle cells; actives raise or lower the signal;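 note: MCP-1 level quantified by ELISA 24 h after dosing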
[17] = BSK_CASM3C_Proliferation: Cell Proliferation Assessment in the BioMAP Diversity Plus: CASM3C Assay (AID 2283047); conditions: primary human coronary artery smooth muscle cells;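 note: sulforhodamine B total protein stain as relative cell number at 560 nm; sub-confluent cells exposed 48 h before staining; fitted both ways against DMSO so gain or loss of cell number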
[18] = read-out: Monokine induced gamma interferon (MIG), CXCL9 (gene 4283); test: BSK_CASM3C_MIG: BioMAP Diversity Plus: CASM3C Assay for Monokine induced gamma interferon (MIG) Biomarker Activity (AID 2283048); conditions: primary human coronary artery smooth muscle cells; actives raise or lower the signal
[19] = read-out: serum amyloid A (SAA), SAA1 (gene 6288); test: BSK_CASM3C_SAA: BioMAP Diversity Plus: CASM3C Assay for serum amyloid A (SAA) Biomarker Activity (AID 2283049); conditions: primary human coronary artery smooth muscle cells; actives raise or lower the signal;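 note: SAA protein level quantified by ELISA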
[20] = BSK_CASM3C_SRB: Viability Assessment in the BioMAP Diversity Plus: CASM3C Assay (AID 2283050); conditions: primary human coronary artery smooth muscle cells

Measured: AC50

OC12N=C(c3ccccc3)SC1Cc1cc(Cl)ccc12 (centres undefined)
active: [3] 20 µM | [17] 30.1 µM
inactive: all other assays above

CCCCCCCCCCCCO
active: [1] 34 µM | [3] 30.5 µM | [4] 30.8 µM | [6] 30.1 µM | [10] 30.7 µM | [11] 24.8 µM | [12] 35 µM | [13] 31.5 µM | [14] 31.2 µM | [16] 34.7 µM | [17] 32.6 µM | [18] 31.3 µM | [19] 29.4 µM
inactive: [2] | [5] | [7] | [8] | [9] | [15] | [20]

CCCC(=O)OCCC(C)C
inactive: all assays above

NCc1cccc(C2CCN(C(=O)c3ccc(C#Cc4ccccc4F)o3)CC2)c1
inactive: [1] | [16]
active: [2] 6.79 µM | [3] 26.2 µM | [4] 12.4 µM | [5] 13.7 µM | [6] 13.1 µM | [7] 13.8 µM | [9] 11.8 µM | [10] 33.9 µM | [11] 7.07 µM | [12] 34.7 µM | [13] 13.3 µM | [14] 28.4 µM | [15] 35.3 µM | [17] 22.3 µM | [18] 34 µM | [19] 27.7 µM | [20] 16 µM

CC(C)(C)c1csc(-c2cc3cc(OCc4ccccc4CC(=O)O)ccc3o2)n1
inactive: [6] | [10] | [12] | [15] | [16] | [18] | [19]
active: [1] 9.41 µM | [2] 6.97 µM | [3] 31.1 µM | [4] 6.96 µM | [5] 11.4 µM | [7] 5.03 µM | [8] 11.6 µM | [9] 12.2 µM | [11] 6.81 µM | [13] 29 µM | [14] 28.2 µM | [17] 34 µM | [20] 31 µM
